Measured values published in PubChem BioAssay (NCI).
Compounds without any hit were thinned out: in the full panel of roughly 83,000, 20% have a hit.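 Step 1: grow cells in 96-well plates. Step 2: add test compound at a single concentration. Step 3: incubate 48 h. Step 4: record percent growth.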 Values without a mark were called inactive. The source made the active and inactive calls.

Test system: TK-10 renal
Experiment: NCI-60 one-dose screen, 48 h (100 = growth as untreated, 0 = no growth, -100 = all killed)
Settings: 10 µM unless noted
Experimental: Growth inhibition of the TK-10 human tumor cell line is measured as a screen for anti-cancer activity. Cells are grown in 96 well plates and exposed to the test compound for 48 hours. Compounds are tested at a single concentration, which is 10^-5 M for most compounds. The reported endpoint is percent growth (GI% or GIPRCNT), where numbers from 0 - 100% represent growth inhibition, and numbers from -100% - 0 represent cell death. For example, a value of 40 represents 60% growth inhibition. A value of 0 means no net growth occurred over the course of the experiment. A value of -40 indicates 40% of cells at the beginning of the experiment died by the end of the experiment. A value of -100 means all cells are dead at the end of the experiment.
NCI-60 Human Tumor Cell Lines Screen was performed using the standard one-dose NCI protocol, which is described in more detail at https://dtp.cancer.gov/discovery_development/nci-60/default.htm.
Compounds with GIPRCNT values below 10 were considered active. Activity score was based on GIPRCNT using the following formula: […]
Score is 0 for GIPRCNT values of 100 or above, 50 for GIPRCNT values of 0, and 100 for GIPRCNT values of -100.

| Compound | growth |
| --- | --- |
| COc1ccc(/C=C/C(=O)c2ccc(-n3cc(CN4CCN(c5cc6c(cc5F)c(=O)c(C(=O)O)cn6C5CC5)CC4)nn3)cc2)cc1 | 104% |
| C=CCNc1ccc2c3c(cccc13)C(=O)N(CC=C)C2=O | 97.3% |
| COc1cc(OC)cc(C(=O)Nc2cnc(Nc3ccc(N4CCOCC4)nc3)nc2Oc2ccc(C(F)(F)F)cc2)c1 | 81.9% |
| COc1cc(/C=C2\CN(S(=O)(=O)c3ccc(C)cc3)C/C(=C\c3cc(CN4CCCC4)c(O)c(OC)c3)C2=O)cc(CN2CCCC2)c1O | 24.7% |
| Cc1cc(C(=O)Nc2cc(Nc3ncccc3-c3ncnc4nc[nH]c34)ccc2F)cc(C(C)(C)C#N)c1 | 60.8% |
| CCCN1C2CCC1/C(=C\c1ccc(OC)cc1)C(=O)/C2=C/c1ccc(OC)cc1 | 85.9% |
| C#CCOc1cccc(Nc2ncnc3c(NC(=O)CCl)cccc23)c1 | 63.7% |
| COC(=O)c1c(C)nc(C)c2c1C(=O)C(Br)=C(NCCN1CCOCC1)C2=O | 108% |
| Nc1nc(N)c2c(n1)NC(c1cccc(Nc3ccnc4cc(C(F)(F)F)ccc34)c1)CC(c1ccc(Cl)cc1)=N2 (stereo not given) | 87.4% |
| COc1cc(-c2c(-c3ccccc3)c[nH]c2C(=O)NCCCO)c(OC)c2c1OCO2 | 99% |
| O=S(=O)(c1ccc(NCSc2nc3ccccc3s2)cc1)c1ccc(NCSc2nc3ccccc3s2)cc1 | 92.6% |
| CN(C)c1ccc(/C=C/C2=[N+](C)c3ccccc3C2(C)C)cc1 | 30.4% |
| CCOc1ccc(-c2cc(C3(S(=O)(=O)c4ccc(C)cc4)CC=CC3)on2)cc1 | 94.1% |
| CCOc1ccc(N2C(=O)CCSC2=S)cc1 | 96.3% |
| Cc1ccc(C(=O)Nc2ccc(CN3CCN(C)CC3)c(C(F)(F)F)c2)cc1C#Cc1cnc(N)c2ccccc12 | 29.9% |
| CNC1=C(Br)C(=O)c2c(C(=O)OC)c(C)nc(C)c2C1=O | 132% |
| CSc1nc(CC(C)C)c(C#N)c(=O)n1C | 34.2% |
| COc1cc(-c2ccc(-c3ccc(C(=N)N)s3)s2)cc(OC)c1OC | 82.8% |
| Cc1ccc(C2(C)NC(=O)N(CC(=O)Nc3cccc(C)c3)C2=O)cc1 (stereo not given) | 106% |
| C(CCCSC1=NCCN1)CCSC1=NCCN1 | 122% |

| Compound | growth |
| --- | --- |
| O=C1OCC2=C1C(c1cccc(F)c1)c1cc3c(cc1N2CCO)CCC3 (stereo not given) | 57.5% |
| COc1cc2c(c(OC)c1OC)CCC(c1cccc(NC(=O)c3cccc(Cl)c3)c1)O2 (stereo not given) | 90.2% |
| CCCN1C(=O)N(CCC)C2C1NC(=S)N2/N=C/C=C/c1ccccc1OC (stereo not given) | 57.3% |
| CCOC(=O)c1c(C)n2c(=O)cc(C)c3c(OC(C)=O)c(OC(C)=O)cc1c32 | 96% |
| CC(=O)CC(=O)c1ccccc1.[Cu+2] | 103% |
| Cc1[nH]c(C(=O)Nc2ccccc2OC2CCNC2)c(Cl)c1Cl (stereo not given) | 122% |
| CC(C)=CCC[C@](C)(O)C1CC[C@]2(C)[C@@H]1CC[C@@H]1[C@@]3(C)CC/C(=N\OCCC#N)C(C)(C)[C@@H]3CC[C@]12C (stereo not given in full) | 105% |
| CN(C)CCCN(CCC1CCCCC1)CCC1CCCCC1 | 85.2% |
| COc1cc2c(cc1-c1c(C)noc1C)ncc1nc(C3CCOCC3)n(C3CCC(OC(F)F)CC3)c12 (stereo not given) | 21.4% |
| COc1ccc(CNc2c3ccccc3nc3ccccc23)cc1OC | 32.3% |
| CO[C@]12C=C/C(=C(/C(=O)OCc3cccnc3)C(=O)CCCCCCCC[C@]3(OC)C=C/C(=C(/C(=O)OCc4cccnc4)C(=O)CCCCCCCC1)O3)O2 | -13.8% (active) |
| COc1cc2cc(Oc3ccc(NC(=O)Nc4ccc(Cl)c(Cl)c4)cc3)c(C)nc2cc1OCCN1CCCCC1 | 133% |
| Cn1cc(-c2csc(-c3cn(C)c4ccc(F)cc34)n2)c2cnccc21 | -20.2% (active) |
| Cc1ccc(Nc2cc(N)nc(N)n2)cc1 | 108% |
| C#CC#CC#CC#CC#CC#CC#CC#CC[C@@H]1OC[C@H](COC(=O)O[C@@H](C(=O)O[C@H]2C[C@@]3(O)[C@@H](OC(=O)c4ccccc4)[C@@H]4[C@]5(OC(C)=O)CO[C@@H]5C[C@H](O)[C@@]4(C)C(=O)[C@H](OC(C)=O)C(=C2C)C3(C)C)[C@@H](NC(=O)c2ccccc2)c2ccccc2)O1 | 93.3% |
| Cc1c(C)c2c(c(C)c1OC(=O)CCC(=O)[O-])CCC(C)(CCCCCCCCCCC[P+](c1ccccc1)(c1ccccc1)c1ccccc1)O2 (stereo not given) | -14.2% (active) |
| O=C(NS(=O)(=O)c1ccccc1)n1cc(-c2ccncc2)c(-c2cc(O)cc(Cl)c2)n1 | 127% |
| C=C(c1ccc(OC)c(/C=C/C(=O)c2cc(OC)c(OC)c(OC)c2)c1)c1cc(OC)c(OC)c(OC)c1 | 24.3% |
| CC(Cc1cccc2ccccc12)C(N)=O (stereo not given) | 98.7% |
| CCCCCCCCNc1ncnc2c1ncn2Cc1nnc2c3ccccc3c(Cl)nn12 | 43.8% |
